Unmarked numbers belong to inactive results. Calls of active or inactive are those of the source. Calls follow the shape of the dose curve; as a rule, active = well fitted curve in the direction sought with a large enough effect; inconclusive = small, poorly fitted or top-dose-only effect, or another doubt; inactive = no such curve, though single readings can be large or run the other way.

A short description of the experiment: Cellular Toxicity (caspase-3) MRC-5 (AID 659). The settings on record: MRC-5 cells, luminescence, normalized: DMSO 0%, 10 µM staurosporine 100%; series mostly up to 91.7 µM; caspase-3 activation: at the top concentration. The text has this:
NIH Chemical Genomics Center [NCGC]
NIH Molecular Libraries Screening Centers Network [MLSCN]
National Institutes of Environmental Health Sciences [NIEHS]
National Toxicology Program [NTP]
We have developed a 1536-well cell-based assay for quantitative high throughput screening (qHTS) against a number of cell lines to determine in vitro caspase 3/7 activity of small molecules. This particular assay uses the MRC-5 cell line which is derived from human normal lung fibroblasts.
NCGC Assay Protocol Summary:
The Caspase-Glo 3/7 assay (Promega) is a homogeneous method to measure caspase-3 and caspase-7 activities in cultured cells. The quantitation of caspase 3/7 activity is based on the cleavage of a peptide-aminoluciferin substrate. After caspase cleaves the substrate the free aminoluciferin is liberated and serves as the substrate of luciferase, which generates the light. The luminescent signal is proportional to amount of caspase 3/7 activity present.
Using the Caspase-Glo 3/7 assay, the amount of caspase 3/7 activity was measured in the MRC-5 line with complete culture medium following compound treatment for 16 hours. The assay was performed in opaque white 1536-well plates. In the screen, tamoxifen and staurosporine were used as positive controls. Library compounds were measured for their ability to cause the activation of caspase 3/7 in the cell line, as reflected by an increase in luminescence signal, in a concentration-dependent manner. Data were normalized to the controls for basal activity (DMSO only) and 100% stimulation (10 uM staurosporine). AC50 values were determined from concentration-response data modeled with the standard Hill equation.
qHTS protocol for caspase 3/7 assay in MRC-5 cells
[Step] [Parameter] [Value] [Description]
1. Reagent; 5 uL; 1500 MRC-5 cells/well
2. Time; 5 hr; 37 °C incubation
4. Controls; 23 nL; Tamoxifen 0.23 uM to 100 uM & staurosporine 1.4 pM to 100 uM
5. Time; 16 hr; 37 °C incubation
6. Reagent; 5 uL; Caspase-Glo 3/7 reagent
7. Time; 1 hr; Room Temperature
8. Detection; Luminescence; Viewlux plate reader
Keywords: caspase 3/7, apoptosis, MRC-5 cell line, luminescence, NTPHTS, NTPHTS_NCGC, NIEHS, EPA, DSSTox, MLSMR, MLSCN, NIH Roadmap, qHTS, NCGC
Take `c1ccc2c(c1)Nc1ccccc1S2`: the “caspase-3 activation” value was -0.291%. Turning to `CCOP(=S)(OCC)Oc1cc(C)nc(C(C)C)n1`, the “caspase-3 activation” value was -0.914%. With `Oc1cccc2cccnc12`, the result was inactive.

In the case of `NCC(O)c1ccc(O)cc1` (configuration not stated), the “caspase-3 activation” value is 3.21%. Regarding `CCCC(C)(COC(N)=O)COC(=O)NC(C)C` (configuration not stated), the “caspase-3 activation” value was -0.889%. Regarding `Oc1ccc(Cl)cc1Cc1ccccc1`, the “caspase-3 activation” value was 4.47%. On the same count and under the same terms, in the case of `Clc1ccc(COC(Cn2ccnc2)c2ccc(Cl)cc2Cl)cc1` (configuration not stated) it was 10.1%. On the same count and under the same terms, for `C[C@]12C/C(=C/O)C(=O)C[C@@H]1CC[C@@H]1[C@@H]2CC[C@@]2(C)[C@H]1CC[C@]2(C)O` the value was 3.78%. Same read-out and setting: in the case of `CNCC(O)c1ccc(O)cc1` (configuration not stated) it was 1.14%. On to `OCCOc1ccccc1`, for which the “caspase-3 activation” value was -0.41%.

`N[C@@H](Cc1ccc(N(CCCl)CCCl)cc1)C(=O)O`: the “caspase-3 activation” value is 2.7%.

Turning to `Oc1ccccc1-c1ccccc1`, the “caspase-3 activation” value was 2.12%.
